Results on three compounds are retold here after PubChem BioAssay (EPA / NIEHS).

Read-out in assay [1]: Fatty acid synthase (Homo sapiens) (UniProt P49327)
Nature of the assay: LTEA_HepaRG_FASN: Life Technologies and Expression Analysis (LTEA) Assay for Fatty Acid Synthase (FASN) using HepaRG (AID 2283448). As to conditions: mRNA level, 48 h; actives raise or lower the signal. The method, boiled down:
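In human HepaRG cultures, 48 h chemical exposure (up to 100 uM, 0.5% DMSO) preceded TaqMan qRT-PCR of FASN.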

Read-out in assay [2]: Cyclin Dependent Kinase Inhibitor 1A (CDKN1A), CDKN1A (gene 1026)
Nature of the assay: LTEA_HepaRG_CDKN1A: Life Technologies and Expression Analysis (LTEA) Assay for Cyclin Dependent Kinase Inhibitor 1A (CDKN1A) using HepaRG (AID 2283450). As to conditions: mRNA level, 48 h; actives raise or lower the signal. The method, boiled down: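 Cryopreserved HepaRG cells were plated and cultured 48 h, then switched to serum-free induction medium. Chemicals (eight half-log concentrations, top 100 uM, 0.5% DMSO) were applied for 48 h. Lysates underwent qRT-PCR for CDKN1A with housekeeping normalization.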

Read-out in assay [3]: Cyclin D1 (CCND1), CCND1 (gene 595)
Description: LTEA_HepaRG_CCND1: Life Technologies and Expression Analysis (LTEA) Assay for Cyclin D1 (CCND1) using HepaRG (AID 2283451). As to conditions: mRNA level, 48 h; actives raise or lower the signal. The method, boiled down: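 Human liver HepaRG line; 48 h dosing, 8 conc. ≤100 uM, 0.5% DMSO; TaqMan qRT-PCR mRNA, 3 housekeeping genes; bidirectional curve fit vs DMSO.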

Read-out in assay [4]: catalase (CAT), CAT (gene 847)
Nature of the assay: LTEA_HepaRG_CAT: Life Technologies and Expression Analysis (LTEA) Assay for catalase (CAT) using HepaRG (AID 2283452). As to conditions: mRNA level, 48 h; actives raise or lower the signal. Summed up: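 Expression of CAT was quantified by TaqMan qRT-PCR with ACTB/GAPDH/POLR2A normalization after 48 h chemical exposure of HepaRG. Eight-point half-log series, top 100 uM, in 0.5% DMSO; gain or loss fitted against vehicle.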

Read-out in assay [5]: flavin-containing dimethylaniline monooxygenases 3 (FMO3), FMO3 (gene 2328)
Description: LTEA_HepaRG_FMO3: Life Technologies and Expression Analysis (LTEA) Assay for flavin-containing dimethylaniline monooxygenases 3 (FMO3) using HepaRG (AID 2283453). As to conditions: mRNA level, 48 h; actives raise or lower the signal. Summed up:
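Eight-point concentration-response in serum-free HepaRG cultures (top 100 uM, 0.5% DMSO, 48 h). Read-out: FMO3 mRNA level normalized to three endogenous control genes, fitted bidirectionally versus vehicle.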

Read-out in assay [6]: Cytochrome P450 (CYP1A1), CYP1A1 (gene 1543)
Nature of the assay: LTEA_HepaRG_CYP1A1: Life Technologies and Expression Analysis (LTEA) Assay for Cytochrome P450 (CYP1A1) using HepaRG (AID 2283454). Conditions: mRNA level, 48 h; actives raise or lower the signal. The method, boiled down: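 Induction of CYP1A1 mRNA in a human hepatic cell line was measured 48 h after dosing, with 1 mM phenobarbital as induction positive control and 0.5% DMSO vehicle as baseline for bidirectional curve fitting.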

Read-out in assay [7]: CFLAR gene, CFLAR (gene 8837)
Description: LTEA_HepaRG_CFLAR: Life Technologies and Expression Analysis (LTEA) Assay for CFLAR gene using HepaRG (AID 2283455). Conditions: mRNA level, 48 h; actives raise or lower the signal. The method, boiled down: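 Transcript level by qRT-PCR (normalized to ACTB, GAPDH and POLR2A) after 48 h chemical exposure of HepaRG cells, top concentration 100 uM with half-log steps, 0.5% DMSO vehicle, duplicates; fitted bidirectionally against DMSO baseline.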

Read-out in assay [8]: Forkhead box O1 (FOXO1), FOXO1 (gene 2308)
Description: LTEA_HepaRG_FOXO1: Life Technologies and Expression Analysis (LTEA) Assay for Forkhead box O1 (FOXO1) using HepaRG (AID 2283456). Conditions: mRNA level, 48 h; actives raise or lower the signal. Summed up: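 FOXO1 transcript quantified by qRT-PCR after 48 h chemical exposure (top 100 uM, half-log steps, 0.5% DMSO) of HepaRG cells, housekeeping-normalized (ACTB/GAPDH/POLR2A). Changes fitted in both directions relative to vehicle.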

Assay [9] is described as follows: CEETOX_H295R_TESTO: CeeTox H295R High-throughput Steroidogenesis Assay for Testosterone (TESTO) (AID 2283457). Conditions: actives raise or lower the signal. Summed up: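 Testosterone synthesis is assessed in human adrenocortical H295R cells after 48 h of chemical exposure, using HPLC-MS/MS of extracted medium. Activity is fitted in both directions against DMSO control.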

Read-out in assay [10]: growth arrest and DNA damage 45 (GADD45A), GADD45A (gene 1647)
Description: LTEA_HepaRG_GADD45A: Life Technologies and Expression Analysis (LTEA) Assay for growth arrest and DNA damage 45 (GADD45A) using HepaRG (AID 2283458). Conditions: mRNA level, 48 h; actives raise or lower the signal. Summed up: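 Eight-point concentration-response in HepaRG cells: 48 h chemical exposure, 0.5% DMSO vehicle, top dose 100 uM. Normalized qRT-PCR mRNA readout with bidirectional fitting relative to DMSO.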

Read-out in assay [11]: Forkhead box O3 (FOXO3), FOXO3 (gene 2309)
Nature of the assay: LTEA_HepaRG_FOXO3: Life Technologies and Expression Analysis (LTEA) Assay for Forkhead box O3 (FOXO3) using HepaRG (AID 2283459). As to conditions: mRNA level, 48 h; actives raise or lower the signal. The method, boiled down: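 FOXO3 transcript measured by qRT-PCR (normalized to ACTB, GAPDH, POLR2A) after 48 h exposure of HepaRG cells in serum-free induction medium. Duplicates, eight half-log concentrations up to 100 uM, 0.5% DMSO; gain or loss fitted against DMSO.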

Read-out in assay [12]: ABC Transporter (ABCB1), ABCB1 (gene 5243)
Nature of the assay: LTEA_HepaRG_ABCB1: Life Technologies and Expression Analysis (LTEA) Assay for ABC Transporter (ABCB1) using HepaRG (AID 2283460). As to conditions: mRNA level, 48 h; actives raise or lower the signal. The method, boiled down:
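ABCB1 transcript level measured by TaqMan qRT-PCR against three housekeeping genes after 48 h chemical exposure of differentiated HepaRG cells. Top concentration 100 uM, half-log steps, eight points, 0.5% DMSO vehicle; bidirectional fit relative to DMSO.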

Read-out in assay [13]: growth arrest and DNA damage 45 (GADD45B), GADD45B (gene 4616)
Description: LTEA_HepaRG_GADD45B: Life Technologies and Expression Analysis (LTEA) Assay for growth arrest and DNA damage 45 (GADD45B) using HepaRG (AID 2283461). As to conditions: mRNA level, 48 h; actives raise or lower the signal. The method, boiled down:
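Values are bidirectional concentration-response fits against 0.5% DMSO controls. Underlying data: qRT-PCR mRNA levels in human HepaRG liver cells treated 48 h in serum-free induction medium, eight concentrations topping at 100 uM.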

Read-out in assay [14]: ABC Transporter (ABCC3), ABCC3 (gene 8714)
Nature of the assay: LTEA_HepaRG_ABCC3: Life Technologies and Expression Analysis (LTEA) Assay for ABC Transporter (ABCC3) using HepaRG (AID 2283462). Conditions: mRNA level, 48 h; actives raise or lower the signal. The method, boiled down:
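Differentiated HepaRG liver cells receive test chemicals at eight concentrations (max 100 uM) for 48 h. Expression of ABCC3 is quantified by qRT-PCR against ACTB, GAPDH and POLR2A, and activity is fitted in both directions against the DMSO control.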

Read-out in assay [15]: ABC Transporter (ABCB11), ABCB11 (gene 8647)
Nature of the assay: LTEA_HepaRG_ABCB11: Life Technologies and Expression Analysis (LTEA) Assay for ABC Transporter (ABCB11) using HepaRG (AID 2283463). Conditions: mRNA level, 48 h; actives raise or lower the signal. The method, boiled down: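 ABCB11 transcript levels quantified by TaqMan qRT-PCR against three housekeeping genes after 48 h chemical exposure of HepaRG cultures. Concentrations up to 100 uM in half-log steps, 0.5% DMSO vehicle; both induction and suppression scored.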

Read-out in assay [16]: ABC Transporter (ABCC2), ABCC2 (gene 1244)
Nature of the assay: LTEA_HepaRG_ABCC2: Life Technologies and Expression Analysis (LTEA) Assay for ABC Transporter (ABCC2) using HepaRG (AID 2283464). As to conditions: mRNA level, 48 h; actives raise or lower the signal. The method, boiled down: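 Gene expression of ABCC2 was determined by qRT-PCR in HepaRG cells exposed 48 h to chemicals (highest 100 uM, half-log dilutions). Activity was fitted in both directions relative to 0.5% DMSO vehicle.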

Read-out in assay [17]: Broad substrate specificity ATP-binding cassette transporter ABCG2 (Homo sapiens) (UniProt Q9UNQ0)
Description: LTEA_HepaRG_ABCG2: Life Technologies and Expression Analysis (LTEA) Assay for ABC Transporter (ABCG2) using HepaRG (AID 2283465). As to conditions: mRNA level, 48 h; actives raise or lower the signal. The method, boiled down: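 ABCG2 transcript was quantified by TaqMan qRT-PCR against three housekeeping genes in HepaRG cells. Cells were treated in duplicate for 48 h across an 8-point half-log series up to 100 uM, with 0.5% DMSO vehicle. Gain or loss versus DMSO was fit.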

Read-out in assay [18]: ATP-citrate lyase (ACLY), ACLY (gene 47)
Nature of the assay: LTEA_HepaRG_ACLY: Life Technologies and Expression Analysis (LTEA) Assay for ATP-citrate lyase (ACLY) using HepaRG (AID 2283466). Conditions: mRNA level, 48 h; actives raise or lower the signal. Summed up: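 ACLY mRNA quantified by qRT-PCR on Fluidigm arrays against three housekeeping genes, after 48 h chemical treatment of HepaRG cells (top concentration 100 uM, half-log steps, 0.5% DMSO vehicle). Up- or down-regulation fitted relative to DMSO.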

Read-out in assay [19]: Peroxisomal acyl-coenzyme A oxidase 1 (ACOX1) gene, ACOX1 (gene 51)
Nature of the assay: LTEA_HepaRG_ACOX1: Life Technologies and Expression Analysis (LTEA) Assay for Peroxisomal acyl-coenzyme A oxidase 1 (ACOX1) gene using HepaRG (AID 2283467). As to conditions: mRNA level, 48 h; actives raise or lower the signal. Summed up: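 ACOX1 transcript levels were quantified by TaqMan qRT-PCR against three housekeeping genes after 48 h chemical exposure of differentiated human HepaRG cells. Exposure used eight half-log steps topping at 100 uM, 0.5% DMSO vehicle, in duplicate. Bidirectional curve fits were made relative to DMSO.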

Read-out in assay [20]: Cyclin D2 (CCND2), CCND2 (gene 894)
Description: LTEA_HepaRG_CCND2: Life Technologies and Expression Analysis (LTEA) Assay for Cyclin D2 (CCND2) using HepaRG (AID 2283449). Conditions: mRNA level, 48 h; actives raise or lower the signal. The method, boiled down:
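CCND2 transcript levels, quantified by qRT-PCR and normalised to three housekeeping genes, were fitted bidirectionally against 0.5% DMSO. HepaRG cultures were dosed 48 h in duplicate with an 8-point half-log series up to 100 uM.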

Molecules are shown by their SMILES. Active and inactive are the calls of the source. The calls were made as follows: active = hit-call score of the fitted dose curve at least 0.9, where 1 is the maximum; inactive = score below 0.9.

Chain of Broad substrate specificity ATP-binding cassette transporter ABCG2 (Homo sapiens) (Q9UNQ0 whole entry, looked up): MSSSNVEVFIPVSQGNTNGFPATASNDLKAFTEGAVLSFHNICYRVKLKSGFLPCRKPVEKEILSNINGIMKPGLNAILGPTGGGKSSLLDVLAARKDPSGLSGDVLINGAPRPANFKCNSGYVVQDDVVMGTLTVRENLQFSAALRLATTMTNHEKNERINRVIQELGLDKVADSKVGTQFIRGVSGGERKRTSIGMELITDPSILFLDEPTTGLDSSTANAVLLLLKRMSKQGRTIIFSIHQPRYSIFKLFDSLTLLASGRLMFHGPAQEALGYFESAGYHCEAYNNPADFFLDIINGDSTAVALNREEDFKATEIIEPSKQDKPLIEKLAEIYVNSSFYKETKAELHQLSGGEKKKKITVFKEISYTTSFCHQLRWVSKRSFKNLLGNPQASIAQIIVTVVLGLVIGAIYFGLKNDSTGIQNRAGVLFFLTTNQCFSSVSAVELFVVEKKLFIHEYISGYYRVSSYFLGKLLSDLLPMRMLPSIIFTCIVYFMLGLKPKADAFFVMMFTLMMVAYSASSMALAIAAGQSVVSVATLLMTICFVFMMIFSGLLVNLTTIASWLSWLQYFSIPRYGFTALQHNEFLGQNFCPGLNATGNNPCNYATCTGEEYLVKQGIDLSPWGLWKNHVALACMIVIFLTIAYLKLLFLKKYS
Chain of Fatty acid synthase (Homo sapiens) (P49327 whole entry, looked up): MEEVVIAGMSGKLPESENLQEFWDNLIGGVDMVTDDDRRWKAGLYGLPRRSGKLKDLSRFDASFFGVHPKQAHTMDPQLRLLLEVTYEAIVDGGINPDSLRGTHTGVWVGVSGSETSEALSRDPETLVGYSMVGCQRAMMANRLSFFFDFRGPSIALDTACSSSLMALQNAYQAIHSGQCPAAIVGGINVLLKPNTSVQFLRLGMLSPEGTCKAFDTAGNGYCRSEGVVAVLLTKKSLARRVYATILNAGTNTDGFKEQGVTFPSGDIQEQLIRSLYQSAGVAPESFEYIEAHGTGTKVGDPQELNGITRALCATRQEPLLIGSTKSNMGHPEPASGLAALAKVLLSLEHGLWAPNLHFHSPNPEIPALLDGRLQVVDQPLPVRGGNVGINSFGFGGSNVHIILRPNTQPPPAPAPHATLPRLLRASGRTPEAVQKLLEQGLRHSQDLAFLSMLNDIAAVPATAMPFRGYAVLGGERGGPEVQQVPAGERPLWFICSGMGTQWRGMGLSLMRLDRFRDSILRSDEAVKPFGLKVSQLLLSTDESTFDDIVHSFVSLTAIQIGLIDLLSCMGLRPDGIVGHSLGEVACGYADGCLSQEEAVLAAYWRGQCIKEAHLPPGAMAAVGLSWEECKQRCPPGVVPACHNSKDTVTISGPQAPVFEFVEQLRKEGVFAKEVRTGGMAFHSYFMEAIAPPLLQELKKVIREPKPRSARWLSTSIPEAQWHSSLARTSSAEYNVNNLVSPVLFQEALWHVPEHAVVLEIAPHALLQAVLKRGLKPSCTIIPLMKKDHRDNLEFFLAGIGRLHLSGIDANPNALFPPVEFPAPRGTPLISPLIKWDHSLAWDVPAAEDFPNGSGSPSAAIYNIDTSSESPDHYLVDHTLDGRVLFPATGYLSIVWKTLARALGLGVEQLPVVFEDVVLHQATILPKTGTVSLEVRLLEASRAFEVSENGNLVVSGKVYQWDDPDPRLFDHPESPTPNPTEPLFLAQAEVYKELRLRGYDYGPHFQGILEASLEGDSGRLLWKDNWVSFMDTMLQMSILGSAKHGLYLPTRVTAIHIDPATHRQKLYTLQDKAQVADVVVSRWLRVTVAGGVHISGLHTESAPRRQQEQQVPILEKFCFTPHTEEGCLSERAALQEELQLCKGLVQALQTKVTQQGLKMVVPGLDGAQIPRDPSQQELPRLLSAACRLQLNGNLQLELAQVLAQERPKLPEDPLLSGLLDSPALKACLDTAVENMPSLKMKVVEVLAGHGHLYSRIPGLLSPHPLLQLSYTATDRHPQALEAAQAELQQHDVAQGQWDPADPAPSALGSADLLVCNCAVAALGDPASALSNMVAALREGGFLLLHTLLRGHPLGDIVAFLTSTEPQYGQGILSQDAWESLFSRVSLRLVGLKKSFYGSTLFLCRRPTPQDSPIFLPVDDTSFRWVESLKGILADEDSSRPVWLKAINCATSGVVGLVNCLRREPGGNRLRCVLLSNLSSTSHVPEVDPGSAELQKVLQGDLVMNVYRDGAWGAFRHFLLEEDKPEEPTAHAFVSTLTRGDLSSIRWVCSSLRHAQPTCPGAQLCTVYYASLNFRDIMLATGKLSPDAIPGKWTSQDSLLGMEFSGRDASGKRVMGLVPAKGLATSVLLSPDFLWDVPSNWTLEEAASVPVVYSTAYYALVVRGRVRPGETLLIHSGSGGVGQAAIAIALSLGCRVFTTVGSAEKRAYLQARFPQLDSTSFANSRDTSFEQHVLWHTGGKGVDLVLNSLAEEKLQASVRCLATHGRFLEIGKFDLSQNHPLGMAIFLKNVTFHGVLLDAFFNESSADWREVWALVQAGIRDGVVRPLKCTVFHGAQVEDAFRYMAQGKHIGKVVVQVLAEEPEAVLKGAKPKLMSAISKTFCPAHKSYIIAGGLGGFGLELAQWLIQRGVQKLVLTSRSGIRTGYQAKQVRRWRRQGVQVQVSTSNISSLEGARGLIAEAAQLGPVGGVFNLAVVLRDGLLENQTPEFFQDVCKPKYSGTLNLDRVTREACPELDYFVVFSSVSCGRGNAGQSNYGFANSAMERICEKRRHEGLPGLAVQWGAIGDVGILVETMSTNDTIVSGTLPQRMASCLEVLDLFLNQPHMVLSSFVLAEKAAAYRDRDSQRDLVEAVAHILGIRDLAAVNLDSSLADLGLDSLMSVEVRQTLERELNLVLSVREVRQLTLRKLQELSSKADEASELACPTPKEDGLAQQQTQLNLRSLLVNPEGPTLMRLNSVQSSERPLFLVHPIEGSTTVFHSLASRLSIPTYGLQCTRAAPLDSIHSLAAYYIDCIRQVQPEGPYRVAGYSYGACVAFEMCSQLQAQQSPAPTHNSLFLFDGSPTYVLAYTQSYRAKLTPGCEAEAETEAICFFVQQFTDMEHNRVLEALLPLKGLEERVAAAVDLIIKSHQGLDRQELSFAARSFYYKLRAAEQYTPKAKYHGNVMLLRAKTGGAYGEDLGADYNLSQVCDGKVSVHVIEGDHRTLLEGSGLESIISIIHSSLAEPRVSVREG

Regarding `CC(COc1ccc(Oc2ccccc2)cc1)Oc1ccccn1` (configuration not stated), the AC50 in assay [1] was 30.5 µM (active); in assay [6], 77.4 µM (active); in assay [16] it was 29.2 µM (active); in [17], 20.6 µM (active). The compound was called inactive in [2], in [3], in [4], in [5], in [7] and in [8]. In addition, the outcome in assay [9], in [10], in assay [11], in assay [12], in assay [13] and in assay [14] was inactive. The compound was called inactive in assay [15], in assay [18] and in [19].
As for `CN(C)NC(=O)CCC(=O)O`, the compound was called inactive in assay [1], in assay [2], in assay [3], in assay [4], in assay [5] and in [6]. The compound was called inactive in [7], in assay [8], in assay [10], in assay [11], in assay [12] and in assay [13]. Moreover, the result in assay [14], in assay [15], in assay [16], in assay [17], in [18] and in assay [19] was inactive.
For `CCOC(=O)COc1cc(-c2nn(C)c(OC(F)F)c2Cl)c(F)cc1Cl`, the outcome in assay [1], in assay [20], in assay [2], in [3], in assay [4] and in assay [5] was inactive. In addition, the compound was classed as inactive in assay [7], in assay [8], in assay [9], in [10], in assay [11] and in assay [13]. Also, the call in [14], in assay [15], in assay [17], in assay [18] and in assay [19] was inactive. The AC50 in [6] is 50 µM (active); in assay [12], 34.3 µM (active); in assay [16], 50 µM (active).
